SRC1 TRFRET art: counter-screen for PPARgamma SRC-1 recruitment agonists: TR-FRET artefact | hit rate 0.34% among 99,000 | TR-FRET ratio at 8 µM | TR-FRET detection artefact counter-screen, emission ratio; stronger effect = higher value; in the data active means TR-FRET ratio above about 2300
PPARg SRC2 recr: agonists of SRC-2 recruitment by human PPARgamma | P37231 | PPARgamma LBD-SRC-2 recruitment, biochemical | activation, % at 8 µM | hit rate 0.34% among 200,000 | AID 1032
SRC3 TRFRET art: flags TR-FRET format artefacts in PPARgamma SRC-3 recruitment agonist screen | hit rate 0.39% among 99,000 | TR-FRET ratio at 8 µM | AID 1048 | TR-FRET artefact counter-screen, PPARgamma/SRC-3 format; stronger effect = higher value; in the data active means TR-FRET ratio above about 2000
SRC2 TRFRET art: TR-FRET artefact, counter-screen to PPARgamma/SRC-2 agonist assay; hit rate 0.4% among 200,000; AID 1049; TR-FRET ratio at 8 µM; stronger effect = higher value; in the data active means TR-FRET ratio above about 2000
PPARg SRC3 recr: promotes SRC-3 coactivator recruitment by human PPARgamma; P37231; biochemical PPARgamma/SRC-3 coactivator recruitment assay; activation, % at 8 µM; hit rate 0.26% among 200,000; AID 731; in the data active means activation above about 23%
PPARg SRC1 recr: agonists of human PPARgamma SRC-1 coactivator recruitment | PPARgamma-SRC-1 coactivator recruitment biochemical assay | hit rate 0.41% among 200,000 | activation, % at 8 µM; in the data active means activation above about 19%
PPARg SRC2 conf: confirmation of agonists of SRC-2 recruitment by human PPARgamma | shares compounds with PPARg SRC3 recr | biochemical SRC-2 recruitment by PPARgamma | activation, % at 8 µM | hit rate 52% among 790
PPARg SRC1 ag: human PPARgamma SRC-1 recruitment agonism, confirmation. shares compounds with PPARg SRC3 recr. PPARgamma–SRC-1 coactivator recruitment biochemical assay. activation, % at 8 µM. hit rate 43% among 790; in the data active means activation above about 20%
PPARg SRC3 conf: human PPARgamma SRC-3 recruitment agonism, confirmation; AID 1301; shares compounds with PPARg SRC3 recr; hit rate 29% among 790; activation, % at 8 µM; biochemical PPARgamma-SRC-3 coactivator recruitment, agonist mode; in the data active means activation above about 24%
Numbers stand for hits; 0 = inactive; - = not tested or not shown. Shown are actives, neighbours in structure and some others; about 0.9% of the full set was active somewhere. Unless noted, no stated cut-off is given here; in the data, active means activation above about 22%; inactive means the rest.

SMILES	SRC1 TRFRET art	PPARg SRC2 recr	SRC3 TRFRET art	SRC2 TRFRET art	PPARg SRC3 recr	PPARg SRC1 recr	PPARg SRC2 conf	PPARg SRC1 ag	PPARg SRC3 conf
O=C(OCn1ncc(Br)c(Br)c1=O)c1ccc(F)cc1	-	37.3	-	2296	43.7	22.2	43.3	29.3	30.6
CCn1c(=O)cc(SCC(=O)N2CCN(C(=O)c3ccco3)CC2)c2ccccc21	-	55	-	2772	63	54	34	21	0
CCn1c(SC(=O)NC2CCCCC2)nnc1-c1cccs1	-	22.5	-	0	28.8	23.7	0	0	0
N#C/C(=C\c1ccc(N2CCOCC2)o1)c1nc2ccccc2[nH]1	-	26	-	0	0	25	0	0	0
COc1ccc(Nc2nc(N)nc(CN3CCN(c4ccc(F)cc4)CC3)n2)cc1	2427	0	0	0	0	24	0	0	0
CSc1nc(C)cc(OCC(=O)N/N=C/c2ccccc2O)n1	0	0	0	0	0	0	-	-	-
COc1ccc2oc(C(=O)CCC(=O)O)c(N)c2c1	-	0	-	0	0	0	-	-	-
Cc1cccc(CSc2nc(N)c(C#N)c(-c3cccs3)c2C#N)c1	-	22.8	-	0	0	0	0	0	0
S=c1[nH]nc(-c2ccc(Cl)cc2)n1-c1ccc2c(c1)OCCO2	0	0	0	0	0	0	-	-	-
O=C1c2ccccc2C(=O)c2c1ccc(C(=O)N1CCCCC1)c2NCCO	-	0	-	0	0	21	0	0	0
CCOC(=O)c1c(N)sc(=S)c2c1CCC2	-	27	-	2147	34	19	0	0	0
CCN(CC)S(=O)(=O)c1ccc(/C=C/C(=O)Nc2cccc(F)c2)cc1	0	0	0	0	0	0	-	-	-
CC(=O)N1CCC(=NNc2ncc(C(F)(F)F)cc2Cl)CC1	0	0	0	0	0	0	-	-	-
CCN1CCCC1CNC(=O)CSc1cc(=O)n(CC)c2ccccc12 (stereo not drawn)	-	26	-	2187	42	23	27	0	0
C=CCNC(=O)c1ccc(-c2nc(-c3ccc(Cl)cc3Cl)cs2)cc1	-	0	-	0	0	19	-	-	-
Cc1csc(SCc2ccc(C(=O)O)cc2)n1	-	0	-	0	0	0	-	-	-
CCCn1c(NC(=O)c2ccc(F)cc2)nc2ccccc21	0	0	0	0	0	0	-	-	-
Cn1c(=O)cc(SCC(=O)Nc2ccc3c(c2)OCO3)c2ccccc21	-	59.6	-	2627	42.5	31.9	42.1	27.6	27.1
COc1ccc(CCN(Cc2nc3ccccc3c(=O)[nH]2)C(=O)c2ccco2)cc1OC	-	0	-	0	0	20	-	-	-
O=[N+]([O-])c1cccc(/C=N/NS(=O)(=O)c2ccccc2)c1	0	0	0	0	0	0	-	-	-
CCCn1c(C)cs/c1=N\C(=S)Nc1ccccc1	0	0	2212	0	0	0	-	-	-
CCOc1ccc2[nH]c(=O)c(CN(CCN3CCCC3)C(=S)Nc3ccccc3OC)cc2c1	0	0	0	0	0	0	-	-	-
COc1ccc(C2C(C(C)=O)=C(O)C(=O)N2c2nccs2)cc1OC (stereo not drawn)	0	0	0	0	0	0	-	-	-
CCN(CC)c1ccc(C=Nc2ccc(C)cc2)c(O)c1	-	0	-	0	0	0	-	-	-
Cn1c(=O)cc(SCC(=O)N2CCOCC2)c2ccc(Cl)cc21	-	62	-	2895	83	61	29	0	0
SMILES	SRC1 TRFRET art	PPARg SRC2 recr	SRC3 TRFRET art	SRC2 TRFRET art	PPARg SRC3 recr	PPARg SRC1 recr	PPARg SRC2 conf	PPARg SRC1 ag	PPARg SRC3 conf
Cc1ccc(S(=O)(=O)N(c2nc(NC(C)C)nc(NC(C)C)n2)n2cnnc2)cc1	0	24	0	0	0	0	0	0	0
O=C(Nc1ccncc1)c1cn(-c2ccccc2)nc1-c1cccs1	-	0	-	0	0	0	-	-	-
Cc1cc(-c2ccccc2)nc(Cl)c1C#N	0	0	0	0	0	0	-	-	-
Cc1nc(SCC(=O)Nc2ccc3c(c2)OCCO3)c2oc3ccccc3c2n1	-	0	-	0	0	0	-	-	-
O=C1c2ccccc2-c2cccc(NS(=O)(=O)c3ccc(C(F)(F)F)cc3)c21	-	0	-	0	30.9	0	24.0	21.7	0
O=C(Nn1c(O)c(C=C2N=c3ccccc3=N2)sc1=S)c1ccccc1Cl	-	0	-	0	30	0	26	21	0
CCOC(=O)c1c(-c2ccccc2)csc1NC(=O)c1ccc(S(=O)(=O)N2CC(C)OC(C)C2)cc1 (stereo not drawn)	-	0	-	0	0	0	-	-	-
CN(C)c1ccc(C=Nc2ccc(N(C)C)cc2)cc1	-	95.2	-	2825	103.7	68.8	0	0	0
COc1cc(OC)c(-c2c3cc(O)c(=O)cc-3oc3cc(O)c(O)cc23)cc1OC	0	0	0	0	0	0	-	-	-
Cc1ccc(C(=O)OCC(=O)c2ccc[nH]2)s1	0	0	0	0	0	0	-	-	-
CC1CC(C)(C)NC(=S)N1CCCC(=O)Nc1ccccc1F (stereo not drawn)	0	0	0	0	0	0	-	-	-
COc1cc(OC)cc(C(=O)N=c2sc3ccccc3n2C)c1	0	0	0	0	0	0	-	-	-
COc1ccc(NC(C)C(=O)N/N=C/c2ccccc2OCc2cccc(Br)c2)cc1 (stereo not drawn)	0	0	0	0	37	22	0	24	0
O=c1[nH]n(-c2ccccn2)c(=O)c2ccccc12	-	0	-	0	0	0	-	-	-
O=C(COC(=O)c1ccc(Cl)s1)c1ccc[nH]1	0	22	0	0	0	0	0	0	0
CC(C)c1ccccc1NC(=O)CNC(C)c1ccc(F)cc1 (stereo not drawn)	0	0	0	0	0	0	-	-	-
CCOc1ccc(NC(=S)C(C#N)=C2N(C)c3ccccc3N2C)cc1	0	0	0	0	0	22.8	0	0	0
CCN(CC)c1ccc(NC(=O)c2ccccc2)cc1S(=O)(=O)Nc1ccccc1OC	0	0	2080	0	0	0	-	-	-
CC(C)(C)c1ccc(OCCCC(=O)N2CCOCC2)cc1	0	0	0	0	0	0	-	-	-
NC1=CC(=O)c2cccc3cccc1c23	-	0	-	0	26.2	0	-	-	-
COCCN(CCOC)C(=O)c1ccc(SCc2ccc(C)cc2)c([N+](=O)[O-])c1	0	0	0	0	0	0	-	-	-
COc1ccc(-n2ncc3c(NC(C)C)ncnc32)cc1	-	0	-	0	0	19	0	0	0
O=C(OCn1ncc(Br)c(Br)c1=O)c1ccccc1Cl	-	0	-	0	0	0	-	-	-
Cc1nc(NC(N)=S)sc1C(=O)Nc1ccccc1	-	0	-	0	27	0	0	0	0
O=c1cc(-c2ccccc2)n(S(=O)(=O)c2ccc3ccccc3c2)o1	-	0	-	0	0	0	-	-	-
Cc1c(C(=O)Nc2nccs2)sc2nc(-c3cccs3)cc(C(F)(F)F)c12	-	0	-	2020	0	0	-	-	-
